Screening data from PubChem BioAssay.
An excerpt weighted towards active compounds, which were near 3.6% of everything screened.
A549 viability = Nrf2 qHTS screen for inhibitors: counterscreen for cytotoxicity. A549 ARE-Fluc cells, CellTiter-Fluor viability, 18-24 h. Potency, µM (highest dose often 46 µM), most hits filed as inhibitors. 390,000 tested, 0.16% active. AID 504648, 2011
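A549 ARE_Fluc cells in 5% FBS OPTI-MEM were exposed to compounds in concentration-response for 18-24 h at 37 deg C. Viability was read by CellTiter-Fluor fluorescence (Ex 405/Em 525) after 30 min, before the luciferase read.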
HepG2 tox = qHTS for Inhibitors of TGF-b: Cytotox Counterscreen; HepG2 CAGA-GFP viability, ATP luminescence, 18 h; 410,000 tested, 0.76% active; Potency, µM (top dose mostly 46.1 µM), hits mostly cytotoxic
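HepG2 CAGA-GFP cells (1000/well, DMEM with 1% FBS) received compound, then TGF-beta at 500 pg/mL final, and were incubated 18 hours at 37 degrees C. Viability was read by CellTiter-Glo luminescence. Media-only wells were set as complete cell-killing and DMSO as no toxicity.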
Nrf2 activator = qHTS of Nrf2 Activators; AID 624171, 2012; AREc32 ARE-luciferase reporter (MCF7-derived line), luminescence, 24 h; Potency, µM (doses to about 46.1 µM), most hits filed as activators; 410,000 tested, 0.31% active; also: nearly all actives have a fitted effect of over 65% in size
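Luminescent ARE reporter assay in AREc32_Fluc cells: overnight plating at 37 deg C, 24 hr compound incubation, Steady-Glo added, 30 min RT before reading.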
Nrf2 inh = Nrf2 qHTS screen for inhibitors. Potency, µM (doses to about 46 µM), actives largely listed as inhibitors. AID 504444, 2011. 360,000 tested, 2.1% active. A549 ARE-Fluc reporter, luciferase luminescence, 18-24 h; also: nearly all actives have a fitted effect of over 60% in size
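Two sequential reads on A549 ARE_Fluc cells exposed to compound for 18-24 h: a CellTiter-Fluor fluorescence read for viability, then a luciferase luminescence read for Nrf2/ARE activity.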
TGFb inhibitor = qHTS for Inhibitors of TGF-b. HepG2 CAGA-GFP TGF-b/SMAD3 reporter, GFP fluorescence, 18 h; TGF-beta stimulated, 500 pg/mL final. Potency, µM (series often up to 46.1 µM), usual class: inhibitors. 410,000 tested, 1.2% active. AID 588855, 2011; also: nearly all actives have a fitted effect of over 65% in size
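GFP signal (ex488/em500-530) from TGF-beta-stimulated HEPG2 CAGA-GFP cells, 500 pg/mL final, 18 h at 37 degrees C in DMEM plus 1% FBS, normalized to unstimulated and DMSO-stimulated controls.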
Hits are given with their value; - = inactive; ? = inconclusive; . = not tested or not shown; ! = a repeat was not active; [ ] = another dose, or the depositor's remark. Calls follow the shape of the dose curve; as a rule, active = well fitted curve in the direction sought with a large enough effect; inconclusive = small, poorly fitted or top-dose-only effect, or another doubt; inactive = no such curve, though single readings can be large; an effect the other way counts as inactive or inconclusive.

SMILES	A549 viability	HepG2 tox	Nrf2 activator	Nrf2 inh	TGFb inhibitor
COc1ccccc1NC(=O)c1ccc(-n2ccnc2)c([N+](=O)[O-])c1	-	-	-	?	-
CC(C)c1ccc(N(C(=O)c2snc(C(N)=O)c2N)C(C(=O)NCC2CCCO2)c2ccc(N(C)C)cc2)cc1 (configuration not stated)	?	-	-	18µM	?
Cc1ccc(Cn2c(=N)c(C(=O)NC3CCCC3)cc3c(=O)n4ccccc4nc32)cc1	-	-	-	-	-
C=CCOc1ccccc1C(=O)/C=C1/C(=O)Nc2ccccc21	-	6.3µM	-	-	?
FC(F)(F)c1cccc(Cc2noc(CN3CCC(c4ccncc4)CC3)n2)c1	-	-	-	18µM	?
O=C1Nc2ccc(Cl)cc2C(=O)C1(F)c1ccccc1 (configuration not stated)	-	-	-	-	?
C=CCNS(=O)(=O)c1nc(C)c(Cl)c(C)c1C#N	-	-	11µM	-	-
O=C(CCl)c1ccc2[nH]c(=O)oc2c1	-	10µM	-	?	?
Cc1ccc(N(C(C)C(=O)Nc2cc(Cl)ccc2Oc2ccccc2)S(C)(=O)=O)cc1 (configuration not stated)	-	-	-	20.6µM	?
Cc1csc2ncc(C(=O)NCc3ccccc3Cl)c(=O)n12	-	-	-	-	-
O=C(c1ccccc1)N1CCN(c2ncnc3sc4c(c23)CCC4)CC1	-	-	-	16µM	-
COc1ccc(CCNC(=O)c2nn(C)c3c2CS(=O)(=O)c2ccccc2-3)c(OC)c1	-	-	-	23µM	-
CCc1ccc(NC(=O)N(CCN2CCOCC2)Cc2ccc3c(c2)CCCN3CC)cc1	16µM	-	-	?	-
S=C(NCCC(c1ccccc1)c1ccccc1)Nc1ccc(Cl)cc1	?	-	-	?	20µM
Cc1ccc(S[C@@H](CCN2CC[C@H](C(C)(C)C)CCC2=O)c2ccccc2)cc1	-	12.6µM	-	?	?
C/C(=N\Nc1ncc(Br)cn1)c1cccc([N+](=O)[O-])c1	-	-	-	?	-
COc1ccc(CCN(C)C(=O)c2ccc(OCC(=O)N3CCOCC3)c(OC)c2)cc1OC	-	-	-	-	-
COc1ccc(CC(=O)Nc2nc(-c3cc(OC)ccc3OC)cs2)cc1	-	-	-	12µM	?
C=C1c2ccccc2O[C@H](C(=O)OCC)[C@@H]1C1CCCCC1	-	-	-	-	-
Cc1ccc2ccc3c(c2n1)NS(=O)(=O)c1ccc(C(F)(F)F)cc1-3	7.3µM	-	.	8.2µM	7.1µM
Cc1ccc(N(CN2CCCC2=O)C(=O)c2ccccc2)cc1	-	-	-	-	-
Oc1[nH]c2ccccc2c1N=NC(=S)N1CCOCC1	-	3.2µM	?	?	7.1µM
COc1ccc(-c2nc(CCNC(=O)Cc3ccc(F)cc3)cs2)cc1	-	-	-	.	-
O=C(CCNS(=O)(=O)c1ccc(OC(F)(F)F)cc1)N1CCN(C/C=C/c2ccccc2)CC1	-	-	-	?	?
O=C(Nc1cccnc1)c1ccc(Cl)c(S(=O)(=O)N2CCCCCC2)c1	-[1.84 µM]	-	-	15µM	?
SMILES	A549 viability	HepG2 tox	Nrf2 activator	Nrf2 inh	TGFb inhibitor
N#Cc1ccc(-c2nc3ccc(Cl)cn3c2Cc2ccccc2)cc1	.	-	-	.	-
O=C(CSc1nnc(-c2cccnc2)o1)c1cc2ccccc2oc1=O	-	-	7.08µM	.	-
CN1/C(=C\C=Nc2cc(S(=O)(=O)N3CCOCC3)ccc2N2CCOCC2)C(C)(C)c2ccccc21	-	-	-	-	-
O=C1CCSC2(C(=O)N(Cc3ccc(F)cc3)c3ccccc32)N1c1cccc(F)c1 (configuration not stated)	-	-	-	-	12.6µM
CC(C)Cn1c(N)c(C(=O)CSc2nc3ncc(Cl)cc3[nH]2)c(=O)n(C)c1=O	?	-	-	12µM	-
CCCCCCCCCCOC(=O)Cn1c(COc2ccc(OC)cc2)[n+](C)c2ccccc21	?	11.2µM!	-	20.6µM	10µM
CC(C)c1ccc(C2Sc3ccccc3NC3=C2C(=O)c2ccccc23)cc1 (configuration not stated)	-	-	-	-	.
CCn1c(=O)cc(SCC(=O)Nc2cc(OC)c(OC)c(OC)c2)c2ccccc21	-	-	-	?	-
CSc1ccc(-c2sc(Nc3ccccc3)n[n+]2-c2ccc(F)cc2)cc1	-	-	-	-	-
Oc1ccc(-c2c(-c3ccsc3)sc3ccccc23)cc1	-	-	-	?	11.2µM
CNC(=S)N1CCN(S(=O)(=O)c2ccc3ccccc3c2)CC1	-	-	-	23.1µM	-
OC(COC(c1ccc(Cl)cc1)c1ccc(Cl)cc1)CN1CCCC1 (configuration not stated)	?	-	-	-	-
C[C@H](CO)N1C[C@H](C)[C@@H](CN(C)S(C)(=O)=O)Oc2ccc(NC(=O)C3CCCCC3)cc2C1=O	-	-	-	-	?
COc1ccc(CC(=O)Nc2ccc(OC(C)=O)cc2C(=O)O)cc1	-	1.1µM	-	-	-
CCOC(=O)c1sc(NC(=O)CSc2n[nH]c(-c3ccncc3)n2)c(C#N)c1C	-	-	-	?	?
C[C@@H]1C[C@H]2[C@@H]3C[C@H](F)C4=CC(=O)C=C[C@]4(C)[C@@]3(F)[C@@H](O)C[C@]2(C)[C@@]1(O)C(=O)CO	-	-	-	?	-
C#CCOCCOCCOCCNc1nc(N2CCN(C(=O)CCCCCCCCCCNC(=O)Cn3cc(C[C@@H](C)O)nn3)CC2)nc(N2CCN(C(=O)CCCCCCCCCCNC(=O)[C@H](CCCN=C(N)N)n3cc(C[C@@H](C)CC)nn3)CC2)n1	-	-	-	-	14.1µM
COc1ccc(-c2ccc(SC)nn2)cc1	-	7.08µM	-	-	-
C[n+]1c2n(c3ccccc31)N=C(c1cc(C(C)(C)C)c(O)c(C(C)(C)C)c1)CS2	?	-	-	18.4µM	6.31µM
CCCCCCCCOC(=O)C1=C(C)Nc2nnnn2C1c1cccs1 (configuration not stated)	-	-	-	?	?
COc1ccc(-c2nnc(NC(=O)c3ccc([N+](=O)[O-])o3)o2)c(OC)c1	?	-	?	?	?
CCOC(=O)c1sc(NC(=O)c2cccs2)cc1C	-	-	-	?	-
O=c1oc2ccccc2cc1-c1csc(Cc2nc(-c3ccc(Cl)cc3)cs2)n1	-	-	-	20.6µM	?
O=C(c1ccccc1)c1cccn1CC(=O)N1CCN(c2ccccc2)CC1	-	-	-	-	-
COc1ccc(S(=O)(=O)N2CCCC(C(=O)NC3CC3)C2)cc1OC (configuration not stated)	-	-	-	-	-
CCOC(=O)c1ccc(N2C(=O)c3[nH]nc(-c4ccc(C)cc4)c3C2c2cccc(F)c2)cc1 (configuration not stated)	-	11µM	-	21µM	?
COc1ccc(CC2(CO)CCN(S(=O)(=O)c3c(C)nn(C)c3Cl)CC2)cc1	-	-	-	-	-
